# Bioassay records from PubChem.
# An excerpt weighted towards active compounds, which were near 2.7% of everything screened.
# Neddylation inh – cullin neddylation inhibition; P61081+Q13564; TR-FRET cullin neddylation, biochemical; calls only at 25 µM; 360,000 compounds, 0.58% hits; AID 651699; in the data active = inhibition above about 36%
# Target sequence (P61081 whole entry, looked up): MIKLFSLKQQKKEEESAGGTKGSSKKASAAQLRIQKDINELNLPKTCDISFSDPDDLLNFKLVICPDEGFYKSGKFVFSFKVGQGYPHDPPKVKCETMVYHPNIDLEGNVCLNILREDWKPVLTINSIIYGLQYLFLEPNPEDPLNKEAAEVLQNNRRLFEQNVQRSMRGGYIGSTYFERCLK
# Target sequence (Q13564 whole entry, looked up): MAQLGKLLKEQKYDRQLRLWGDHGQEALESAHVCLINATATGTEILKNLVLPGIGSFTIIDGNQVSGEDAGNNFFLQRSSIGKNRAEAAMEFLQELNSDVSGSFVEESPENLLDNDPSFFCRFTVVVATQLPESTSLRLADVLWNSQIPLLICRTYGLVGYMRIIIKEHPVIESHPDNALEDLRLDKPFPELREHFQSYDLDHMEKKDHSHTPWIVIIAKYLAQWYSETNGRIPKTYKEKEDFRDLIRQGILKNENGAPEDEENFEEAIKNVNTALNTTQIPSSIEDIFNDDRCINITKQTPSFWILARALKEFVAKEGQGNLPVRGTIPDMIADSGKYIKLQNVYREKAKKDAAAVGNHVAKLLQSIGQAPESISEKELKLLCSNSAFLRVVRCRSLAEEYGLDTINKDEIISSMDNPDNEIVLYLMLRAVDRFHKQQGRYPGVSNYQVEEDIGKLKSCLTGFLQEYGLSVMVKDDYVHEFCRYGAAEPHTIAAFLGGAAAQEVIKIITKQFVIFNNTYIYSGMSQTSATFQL
# proKLK7 act – activators of human kallikrein-7 zymogen | P49862 | purified proKLK7, EDANS-DABCYL substrate fluorescence; 100% is mature enzyme control, 0% vehicle | activation, % at 7 µM | 370,000 compounds, 0.9% hits | AID 652039;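 active = activation above the mean of all tested compounds plus 3 SD, computed per campaign excluding outliers beyond control limits, cut at about 13% in these data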
# PfG6PD inh – PfG6PD (Plasmodium falciparum) enzyme inhibition. PfGluPho enzyme, NADPH resazurin-diaphorase fluorescence. inhibition, % at 20 µM. 350,000 compounds, 0.78% hits;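 active = inhibition reaching at least a set limit at 20 µM in the primary screen, cut at about 59% in these data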;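 also: 0% = DMSO wells with substrate and 100% = DMSO wells lacking glucose-6-phosphate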
# FAS TE block – FAS thioesterase (human) inhibition. P49327. recombinant FAS-TE, OMFH fluorogenic substrate, fluorescence endpoint. inhibition, % at 15 µM. 360,000 compounds, 0.67% hits. AID 602261;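 active = compounds whose normalised, plate-corrected inhibition of enzyme fluorescence in the single-dose primary screen is 50% or more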;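 also: 0% = DMSO with enzyme and 100% = substrate without enzyme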
# PfG6PD confirm – confirmation of Plasmodium falciparum G6PD inhibitors; recombinant PfGluPho, NADPH-diaphorase-resazurin fluorescence; inhibition, % at 20 µM; shares compounds with PfG6PD inh; AID 504753; 2,400 compounds, 34% hits;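 active = inhibition of at least 50% at 20 µM in any single replicate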;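 also: 0% = DMSO with substrate and 100% = DMSO lacking glucose-6-phosphate substrate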
# Diaphorase 10uM – counter-screen for P. falciparum G6PD inhibitors: diaphorase inhibitors, oxidizers; shares compounds with PfG6PD inh; diaphorase-coupled resazurin reduction, fluorescence, NADPH 10 uM; inhibition, % at 20 µM; 820 compounds, 39% hits; AID 504862;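 active = average inhibition reaching 50% or more with the compound at 20 µM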;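 also: resorufin red fluorescence formed as diaphorase reduces resazurin using NADPH; 0% = DMSO with enzyme and 100% = DMSO without enzyme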
# Diaph ctr 30uM – inhibits diaphorase or oxidizes, flagging false PfG6PD hits; shares compounds with PfG6PD inh; Diaphorase/resazurin coupled assay, resorufin fluorescence, 30 uM NADPH; inhibition, % at 20 µM; 820 compounds, 29% hits; AID 504863;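 active = inhibition averaging 50% or more, tested at 20 µM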;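 also: 0% = DMSO with enzyme and 100% = DMSO wells lacking diaphorase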
# An asterisk follows results filed as active; i = inactive; x = no result given.
SMILES,Neddylation inh,proKLK7 act,PfG6PD inh,FAS TE block,PfG6PD confirm,Diaphorase 10uM,Diaph ctr 30uM
O=C(Cn1cc(COC(=O)c2c3ccccc3cc3ccccc23)nn1)c1ccc(O)cc1,x,-10,x,x,x,x,x
C/C(Cn1nnc([N+](=O)[O-])n1)=N\NC(=O)c1ccc(Cl)c(Cl)c1,i,0,83*,6,77*,45,34
O=[N+]([O-])c1ccc2nc(-c3ccc(Cl)cc3)n(OCc3ccccc3)c2c1,i,0,122*,17,-1,x,x
Oc1ccc(NCc2cccc(OCc3ccccc3)c2)cc1,i,0,59*,7,4,x,x
Clc1ccccc1-c1nnc2sc(-c3ccc4c(c3)OCO4)nn12,i,-2,63*,8,41,x,x
Cc1ccc(NNS(=O)(=O)c2ccc(C)cc2)cc1,i,0,99*,-7,54*,30,-6
O=C(NCC1CC1)c1ccc2c3n(nc2c1)-c1ccccc1CO3,i,4,0,-1,x,x,x
Cc1c(O)ccc2c(-c3ccccc3)cc(=O)oc12,x,-7,-19,10,x,x,x
CC(Cc1ccccc1)NC(=O)c1ccc([N+](=O)[O-])cc1 (stereo not given),i,0,-11,22,x,x,x
COc1ccc(C2C(C(=O)Nc3cc(OC)c(OC)c(OC)c3)CCC(=O)N2c2ccc(OC)cc2)cc1 (stereo not given),x,0,x,x,x,x,x
O=[N+]([O-])c1ccc(Oc2cccc3cccnc23)c([N+](=O)[O-])c1,i,0,119*,11,95*,85*,75*
CCOC(=O)c1c(NC(=O)c2ccccc2Br)sc2c1CCc1ccccc1-2,i,-20,64*,25,30,x,x
COc1ccccc1CNc1nc2cc(-c3ccccc3C)sc2c(=O)n1C,i,-1,x,18,x,x,x
CCC(c1ccc(OC)cc1)c1cn(C)c2ccccc12 (stereo not given),x,0,x,x,x,x,x
CCCCN(CCCC)C(=O)c1sc2nc(N3CCOCC3)c3c(c2c1N)CCCC3,i,0,71*,18,-6,x,x
N#CC1=C2SCN(Cc3ccco3)CN2C(=O)CC1c1cccc2ccccc12 (stereo not given),i,0,63*,2,15,x,x
C(=N\NC1=Nc2cccc3cccc1c23)/c1ccccc1,i,1,66*,19,10,x,x
CCCCn1c(N)c(N(CCOC)C(=O)COC(=O)c2ccccc2OCC)c(=O)[nH]c1=O,i,0,-5,-2,x,x,x
CN(C)S(=O)(=O)c1cccc(C(=O)Nc2cc(S(=O)(=O)N3CCOCC3)ccc2N2CCCC2)c1,i,0,66*,-5,34,x,x
CCc1nnc(N/N=C/c2ccc(-c3ccc([N+](=O)[O-])cc3)o2)n1N,i,1,69*,6,27,x,x
CCC(=O)N1CCN(c2ccc(NC(=O)c3cc4ccccc4o3)cc2Cl)CC1,i,1,118*,8,84*,72*,61*
CCC(C)N(C(=O)CN1C(=O)C2CCCCN2C(=O)c2ccccc21)C(C)CC (stereo not given),x,0,x,x,x,x,x
c1cncc(-c2nnc(-c3cccnc3)nn2)c1,i,1,77*,-4,31,x,x
COc1ccc(C2C(C#N)=C(N)OC3=C2C(=O)CC(C)(C)C3)c([N+](=O)[O-])c1OC (stereo not given),i,0,17,-2,x,x,x
CCn1c(SCC(=O)c2ccc(-c3ccccc3)cc2)nnc1-c1ccccc1OC,x,0,x,x,x,x,x
SMILES,Neddylation inh,proKLK7 act,PfG6PD inh,FAS TE block,PfG6PD confirm,Diaphorase 10uM,Diaph ctr 30uM
COc1cnn(-c2ccc(C)cc2)c(=O)c1SCc1ccccc1,i,0,66*,1,3,x,x
COc1ccc(CC(=O)OCC(=O)Nc2ccc3[nH]c(=O)[nH]c3c2)cc1OC,i,1,12,-5,x,x,x
C=CCNc1nc2c3ccccc3n(C(C)=O)c2s1,i,1,64*,-19,8,x,x
COCc1cc(C)nc2sc(C(=O)N3CCCC3)c(N)c12,i,1,-1,-3,x,x,x
COc1c2c(c3c(c1OC)c(=O)c1ccccc1n3C)OCO2,i,3,38,-4,x,x,x
CCCCNC(=O)c1ccc(Cc2cn(C)c3ccccc23)nc1,i,8,x,1,x,x,x
Cc1cc(C)c2c(N)c(C(=O)N3CCCCCC3)sc2n1,i,1,70*,-8,1,x,x
COC(=O)C1=C(C)N=C2SC(C#N)=C(N)N2C1c1cc(OC)c(OC)c(OC)c1 (stereo not given),i,1,-1,0,x,x,x
COc1cccc2nc3cc(C)c(C)cc3nc12,i,1,96*,-4,57*,46,43
COC(=O)C1CN(Cc2cn(Cc3ccc(OC)cc3)nn2)CCS(=O)(=O)N1Cc1ccc(Cl)cc1 (stereo not given),x,0,x,x,x,x,x
O=C(Cc1cccs1)Nc1cccc(-c2nc3cc4ccccc4cc3[nH]2)c1,x,-88,63*,19,7,x,x
CCOC(=O)c1c(NC(=O)C(Sc2ccccc2)c2ccccc2)sc(C(=O)N(C)C)c1C (stereo not given),i,0,79*,34,0,x,x
Cc1nnc(N/N=C/c2cc(C)n(-c3ccc(F)cc3)c2C)n1N,i,1,78*,-9,45,x,x
COc1ccc(-c2csc3nc(-c4ccc(C)cc4)oc(=O)c23)cc1OC,i,-1,3,7,x,x,x
CC(C)c1nnc(NC(=O)c2cc3ccccc3o2)s1,i,0,66*,-6,54*,35,10
Cc1cccc(NS(=O)(=O)c2ccc(C(C)(C)C)cc2)n1,i,4,-13,-2,x,x,x
C=C(C)Cn1c(SCC(=O)N/N=C(\C)c2ccc([N+](=O)[O-])cc2)nnc1-c1ccc(Br)cc1,x,0,x,x,x,x,x
COC(=O)c1c(NC(=O)c2ccc([N+](=O)[O-])o2)sc2c1CCN(C(C)C)C2,i,0,68*,8,20,x,x
CC[C@H]1OC(=O)[C@H](C)[C@@H](O[C@H]2C[C@@](C)(OC)[C@@H](O)[C@H](C)O2)C(C)[C@@H](O[C@@H]2O[C@H](C)C[C@H](N(C)C)[C@H]2O)[C@](C)(O)C[C@@H](C)CN(C)[C@H](C)[C@@H](O)[C@]1(C)O (stereo not given in full),x,0,x,x,x,x,x
COC(=O)c1ccc(NCc2c(O)ccc(O)c2Br)cc1Cl,i,0,104*,9,39,x,x
O=C(CN1CCCc2ccccc21)NCc1ccccc1F,x,0,x,x,x,x,x
COc1cc(N2C(=O)C=CC2=O)ccc1N1C(=O)C=CC1=O,i,0,121*,-2,105*,-1,-18
COc1cc2c(cc1OC)C1CC(=O)C(CC(C)C)CN1CC2 (stereo not given),i,-3,3,-1,x,x,x
